D2 ag-1 – agonists of human D2 dopamine receptor (beta-arrestin) | P14416 | DiscoveRx PathHunter D2 beta-arrestin, luminescence, 90 min; 100% = 57 uM dopamine signal | activation, % (concentration not given with the values) | 0.084% of 360,000 active | AID 624465; in the data active = activation above about 40%
Target sequence (P14416 whole entry, looked up): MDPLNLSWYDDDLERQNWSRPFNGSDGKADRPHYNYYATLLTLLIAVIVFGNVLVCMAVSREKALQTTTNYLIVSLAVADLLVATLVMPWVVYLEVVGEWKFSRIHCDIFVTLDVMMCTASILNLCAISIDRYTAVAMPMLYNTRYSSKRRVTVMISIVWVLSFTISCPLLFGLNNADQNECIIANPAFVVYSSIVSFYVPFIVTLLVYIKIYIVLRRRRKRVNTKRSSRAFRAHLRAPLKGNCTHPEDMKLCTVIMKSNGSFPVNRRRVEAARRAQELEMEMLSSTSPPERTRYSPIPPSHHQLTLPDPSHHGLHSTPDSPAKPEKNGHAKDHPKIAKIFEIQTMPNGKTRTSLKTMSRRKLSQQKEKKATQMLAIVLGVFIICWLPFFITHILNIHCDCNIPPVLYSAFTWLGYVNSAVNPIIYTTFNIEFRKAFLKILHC
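Agonist mode: compounds alone added to overnight-plated D2 PathHunter cells for 90 min at 37 C, with 57 uM final dopamine (EC100) defining full response. Beta-arrestin recruitment detected by chemiluminescent reagent, read after 1 h at ambient temperature.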
D2 PAM-1 – positive allosteric modulators of human D2 dopamine receptor. P14416. HEK293 T-REx D2, calcium flux, EC20 dopamine potentiation. potentiation, % at 10 µM. 0.34% of 340,000 active. AID 485347;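 active = potentiation over 3 SD above the plate norm, cut at about 30% in these data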; also: 0% is about no effect
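Tetracycline-induced HEK293 T-REx cells force-coupled to calcium signalling expressed D2; compounds were pin-added after a 10 s baseline, read kinetically 180 s, then an EC20 dopamine challenge followed with a further 180 s calcium read.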
D2 antagonist – D2 dopamine receptor (human) antagonism; P14416; HEK293 TREx D2 cells, calcium flux, dopamine EC80; inhibition, % at 10 µM; 2% of 340,000 active; AID 485344; in the data active = inhibition above about 30%; inactive = below that, where a call was filed; also: 0% is about no effect
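Read-out: kinetic calcium fluorescence (1 cycle/s) in inducible HEK293 T-REx D2 cells after an EC80 dopamine addition that followed 180 s compound preincubation. Loss of the dopamine response indicates antagonism.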
D2 ag-2 – activates the human D2 dopamine receptor; HEK293 T-REx D2 cells, calcium flux agonist mode; activation, % at 2 µM; 0.53% of 340,000 active; AID 485358;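 active = activation over 3 SD above normal in the single-dose calcium agonist read, cut at about 30% in these data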; also: 0% is about no effect
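Calcium-flux readout, 1 cycle/sec over 180 s following compound pin transfer, in inducible HEK293 Trex D2 cells (force-coupled); dopamine controls included. Positive calcium responses during this window marked compounds as potential agonists.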
D2 PAM-2 – potentiates the human D2 dopamine receptor allosterically; P14416; DiscoveRx D2 beta-arrestin cells, luminescence, 90 min; 100% = 57 uM dopamine signal; potentiation, % (concentration not given with the values); 0.23% of 360,000 active; AID 624464; in the data active = potentiation above about 50%
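PathHunter beta-arrestin assay in DiscoveRx D2 cells. Compounds were added with an EC20 of dopamine (50 nM final) for 90 min at 37 deg C. Luminescence was read 1 h after detection reagent, with 57 uM dopamine as the EC100 control.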
Numbers without * were called inactive. This is a sample that favours compounds with a hit; in the whole collection about 2.4% have one here.

Screening CC1(C)CC(=O)C/C(=N\NC(=O)C2CC23CCC3)C1 (stereo not drawn) returned D2 ag-1 -3, D2 PAM-1 -5, D2 antagonist 47*, D2 ag-2 1 and D2 PAM-2 -2.
`CCCC(C)Sc1nc2c([nH]1)c(=S)n(C)c(=O)n2C` (stereo not drawn) gave D2 ag-1 0 and D2 PAM-2 -20.
Screening COc1ccc(OC2CCN(C(=O)Nc3ccc(C)cc3)CC2)cc1 returned D2 ag-1 -8, D2 PAM-1 -13, D2 antagonist 50*, D2 ag-2 1 and D2 PAM-2 -21.
`O=C(NC1CCCCC1)[C@H](O)[C@@H](O)C(=O)NC1CCCCC1` gave D2 ag-1 -1, D2 PAM-1 -6, D2 antagonist 49*, D2 ag-2 0 and D2 PAM-2 -1.
COc1cc(OC)cc(C(=O)Nc2cccc(-c3cn4ccsc4n3)c2)c1 was read as D2 PAM-1 -5 and D2 ag-2 0.
For CCN1CCC(NC(=O)Nc2ccccc2C(=O)OC)CC1 the results were D2 ag-1 -1, D2 PAM-1 -5, D2 antagonist -13, D2 ag-2 -1 and D2 PAM-2 -17.
For CCc1c(C)sc2c1CCN(Cc1ccccc1)C2c1ccccc1 (stereo not drawn) the results were D2 PAM-1 -3.
For COc1ccccc1/C=C/CN1CCCC(CCC(=O)NCc2ccc(F)c(F)c2)C1 (stereo not drawn) the results were D2 ag-1 1, D2 PAM-1 -20, D2 antagonist 33*, D2 ag-2 0 and D2 PAM-2 -11.
Screening c1ccc(N2CCN(c3cnccn3)CC2)nc1 returned D2 ag-1 -2, D2 PAM-1 13, D2 antagonist 3, D2 ag-2 -1 and D2 PAM-2 -11.
For COC(=O)c1cc(C(=O)N2CCN(c3cccc(Cl)c3)CC2)cc([N+](=O)[O-])c1 the results were D2 ag-1 12, D2 PAM-1 -4, D2 antagonist 30*, D2 ag-2 0 and D2 PAM-2 17.
`CC(=O)c1ccc(OCC(O)CN2CCN(CC(O)COc3ccc(C(C)=O)cc3)CC2)cc1` (stereo not drawn) gave D2 ag-1 -1, D2 PAM-1 -1, D2 antagonist -11, D2 ag-2 0 and D2 PAM-2 1.
Screening O=C(Nc1cccnc1)C1COc2ccccc2O1 (stereo not drawn) returned D2 ag-1 -2, D2 PAM-1 41*, D2 antagonist 20, D2 ag-2 0 and D2 PAM-2 -16.
For COc1ccc(CNC(=O)C(C)OC(=O)c2cccs2)cc1 (stereo not drawn) the results were D2 ag-1 -4, D2 PAM-1 33*, D2 antagonist -3, D2 ag-2 0 and D2 PAM-2 1.
Screening CC(C)n1c(=O)c2ccccc2n1Cc1cn(-c2ccccc2)nn1 returned D2 ag-1 -3 and D2 PAM-2 -1.
`CC1(C)Cc2cccc(C(=O)NC3CCN(Cc4ccccc4)CC3)c2O1` gave D2 ag-1 0, D2 PAM-1 -19, D2 antagonist 73*, D2 ag-2 0 and D2 PAM-2 -21.
For Cc1ccc(C(=O)NC(C)C(c2cccs2)N2CCCC2)s1 (stereo not drawn) the results were D2 ag-1 7, D2 PAM-1 33*, D2 antagonist -4, D2 ag-2 0 and D2 PAM-2 -19.
Cc1cc(NS(=O)(=O)c2ccc(NC(=O)COc3cc(C)c(Br)cc3C(C)C)cc2)no1 was read as D2 PAM-1 6 and D2 ag-2 -2.
For CC(O)(c1ccncc1)c1nc(-c2cccc(C(F)(F)F)c2)cs1 (stereo not drawn) the results were D2 ag-1 9 and D2 PAM-2 -9.
Cc1ccc(N2CN=C3SCC(=O)N3C2)cc1C was read as D2 ag-1 -2 and D2 PAM-2 -11.
Screening COc1ccc(-c2cc(N)n(S(=O)(=O)c3c(F)c(F)c(F)c(F)c3F)n2)cc1OC returned D2 ag-1 0, D2 PAM-1 -4, D2 antagonist 35*, D2 ag-2 3 and D2 PAM-2 -11.
